{"source": "PubChem BioAssay (Tox21)", "note": "Results filed as inconclusive are left out. Calls of active or inactive are those of the source. The call rests on the fitted dose curve. On the % scale 0 is the no-effect control and ±100 the full control effect; potency means the concentration at half of the fitted maximal effect.", "data": [{"molecular_target": "Thyrotropin receptor (Homo sapiens) (UniProt P16473)", "sequence (P16473 whole entry, looked up)": "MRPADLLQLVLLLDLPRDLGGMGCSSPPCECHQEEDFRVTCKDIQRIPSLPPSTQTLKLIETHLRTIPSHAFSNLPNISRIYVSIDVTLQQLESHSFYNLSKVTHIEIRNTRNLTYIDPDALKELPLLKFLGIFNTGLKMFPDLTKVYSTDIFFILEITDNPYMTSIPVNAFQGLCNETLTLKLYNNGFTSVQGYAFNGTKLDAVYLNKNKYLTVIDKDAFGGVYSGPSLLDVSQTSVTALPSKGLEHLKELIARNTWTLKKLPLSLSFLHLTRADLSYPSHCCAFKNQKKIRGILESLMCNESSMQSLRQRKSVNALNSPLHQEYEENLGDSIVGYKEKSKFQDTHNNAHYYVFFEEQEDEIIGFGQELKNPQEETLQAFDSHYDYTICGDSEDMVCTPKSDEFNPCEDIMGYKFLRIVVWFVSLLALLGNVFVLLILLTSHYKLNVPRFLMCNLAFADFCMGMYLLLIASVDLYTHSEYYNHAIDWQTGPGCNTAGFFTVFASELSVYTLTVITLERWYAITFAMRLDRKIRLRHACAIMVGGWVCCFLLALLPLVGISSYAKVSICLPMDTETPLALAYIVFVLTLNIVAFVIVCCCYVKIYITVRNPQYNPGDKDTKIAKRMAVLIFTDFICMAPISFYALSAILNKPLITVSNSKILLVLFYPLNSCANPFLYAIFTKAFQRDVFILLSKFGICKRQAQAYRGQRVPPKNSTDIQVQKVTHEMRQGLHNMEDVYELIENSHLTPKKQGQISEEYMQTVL", "experiment": "qHTS assay to identify small molecule antagonists of the thyroid stimulating hormone receptor (TSHR) signaling pathway (AID 1259385); further: nearly all actives have a fitted effect of over 20% in size", "conditions": "TSHR-HEK293 cAMP HTRF, TSH-stimulated antagonist mode; series mostly up to 92.4 µM; activity change, negative = inhibition: at the top concentration", "text": "U.S. Tox21 Program National Center for Advancing Translational Sciences [NCATS] NIH Chemical Genomics Center [NCGC] U.S. Environmental Protection Agency [EPA] National Institutes of Environmental Health Sciences [NIEHS] National Toxicology Program [NTP] U.S. Food and Drug Administration [FDA] Tox21 Assay Overview: TSHR is the receptor for thyrotropin (thyroid stimulating hormone or TSH), a member of the glycoprotein hormone family. TSH is released by the anterior pituitary gland and is the main regulator of thyroid gland growth and development. Upon binding circulating thyrotropin, a G-protein signal cascade activates adenylyl cyclase and […] cAMP concentration is increased. cAMP is a key second messenger involved extensively in cellular signal transduction pathways associated with the majority of G-protein coupled receptors (GPCRs). The activation of these GPCRs by neurotransmitters, lipids, nucleotides, peptides and hormones results in the activation or the inhibition of plasma membrane-bound adenylate cyclase through heterotrimeric G-proteins. A cell-based TSHR assay can be used to screen chemical compounds that modulate TSHR either in agonist or antagonist mode.\nTox21 Assay Protocol Summary: TSHR-Hek293 cells were dispensed at 800 cells/4uL/well in 1536-well white plates using a Multidrop dispenser. After the assay plates were incubated at a 37C/5% CO2 incubator for 18 hrs, 23 nL of compounds dissolved in DMSO, positive controls or DMSO only was transferred to the assay plate by a pin tool, followed by 1 ul medium containing Ro20-1724. For the antagonist mode screening, 1 uL of TSH was added on the top of the cell/compound mixtures to achieve a final agonist concentration of 1.5 ng/mL. After 30 min of incubation at room temperature, 2.5 ul/well of cAMP-d2 and 2.5 ul/well of anti-cAMP-cryptate were added respectively into the assay plates using a Flying Reagent Dispenser. The plates were incubated at room temperature for 1 hr. The fluorescence intensity in the plates was measured using an Envision plate reader. Each test compound was measured at 15 concentrations and in triplicates.", "values": [{"smiles": "O=c1c(C2CC(c3ccc(-c4ccc(Br)cc4)cc3)Cc3ccccc32)c(O)sc2ccccc12", "note": "(stereo not given)", "activity change, negative = inhibition": "-1.9% [at 42.5 µM] (inactive)"}, {"smiles": "N#CCCC(Br)(C#N)CBr", "note": "(stereo not given)", "Potency": "54.5 µM (active)"}, {"smiles": "N#C/C=C/C#N", "activity change, negative = inhibition": "7.18% (inactive)"}, {"smiles": "CC(C)OC(=O)C(O)(c1ccc(Cl)cc1)c1ccc(Cl)cc1", "activity change, negative = inhibition": "7.59% (inactive)"}, {"smiles": "Oc1ccc(C2(c3ccc(O)cc3)c3ccccc3-c3ccccc32)cc1", "activity change, negative = inhibition": "5.2% (inactive)"}, {"smiles": "c1ccc(Nc2ccc3ccccc3c2)cc1", "activity change, negative = inhibition": "-1.82% (inactive)"}, {"smiles": "C[As+](C)(C)CC(=O)[O-]", "activity change, negative = inhibition": "-12% (inactive)"}, {"smiles": "Oc1ccc(C(c2ccc(O)cc2)(C(F)(F)F)C(F)(F)F)cc1", "Potency": "inactive"}, {"smiles": "Nc1ccc([N+](=O)[O-])cc1Cl", "activity change, negative = inhibition": "-5.95% (inactive)"}, {"smiles": "O=c1[nH]c2ccccc2n1C1CCN(CCCC(c2ccc(F)cc2)c2ccc(F)cc2)CC1", "activity change, negative = inhibition": "-8.02% (inactive)"}, {"smiles": "CN(CCCC(O)c1cccnc1)N=O", "note": "(stereo not given)", "activity change, negative = inhibition": "0.136% (inactive)"}, {"smiles": "O=C1NCN(c2ccccc2)C12CCN(CC1COc3ccccc3O1)CC2", "note": "(stereo not given)", "activity change, negative = inhibition": "-9.92% [at 42.5 µM] (inactive)"}, {"smiles": "CC(C)CC(C)Nc1ccc(Nc2ccccc2)cc1", "note": "(stereo not given)", "activity change, negative = inhibition": "-8.87% (inactive)"}, {"smiles": "Cl/C=C\\CCl", "activity change, negative = inhibition": "4.02% (inactive)"}, {"smiles": "O=[N+]([O-])O.O=[N+]([O-])O.[Cd]", "activity change, negative = inhibition": "0.0755% (inactive)"}, {"smiles": "C[C@H]1CC[C@@H]2[C@@H](C)[C@H]3[C@H](C[C@H]4[C@@H]5CC=C6CC(O[C@@H]7O[C@H](CO)[C@H](O)[C@H](O[C@@H]8O[C@H](CO)[C@@H](O)[C@H](O)[C@H]8O)[C@H]7O[C@H]7O[C@@H](C)[C@H](O)[C@@H](O)[C@H]7O)CC[C@]6(C)[C@H]5CC[C@]34C)N2C1", "note": "(stereo not given in full)", "Potency": "10 µM (active)"}, {"smiles": "c1ccc2c(c1)[nH]c1cnccc12", "activity change, negative = inhibition": "-2.62% (inactive)"}, {"smiles": "NNC(=O)c1ccccc1", "activity change, negative = inhibition": "-0.803% (inactive)"}, {"smiles": "[Hg+2].[I-].[I-]", "Potency": "43.3 µM (active)"}, {"smiles": "O=C(CCCN1CCC2(CC1)C(=O)NCN2c1ccccc1)c1ccc(F)cc1", "activity change, negative = inhibition": "-0.56% [at 42.5 µM] (inactive)"}, {"smiles": "Oc1ccc(C(=C(Cl)Cl)c2ccc(O)cc2)cc1", "activity change, negative = inhibition": "0.583% (inactive)"}, {"smiles": "ClC(Cl)=C(Cl)Cl", "activity change, negative = inhibition": "1.71% (inactive)"}, {"smiles": "COc1cc(N)c(Cl)cc1C(=O)NC1CN2CCC1CC2", "note": "(stereo not given)", "activity change, negative = inhibition": "-0.598% [at 42.5 µM] (inactive)"}, {"smiles": "N#CCCSCCC#N", "activity change, negative = inhibition": "-2.14% (inactive)"}, {"smiles": "Cn1[nH]nnc1=S", "activity change, negative = inhibition": "2.33% (inactive)"}, {"smiles": "Nc1ccccc1C(=O)Oc1ccc2ccccc2c1", "activity change, negative = inhibition": "-0.977% (inactive)"}, {"smiles": "COc1ccc(/C(=C/C(=O)N2CCOCC2)c2ccc(Cl)cc2)cc1OC", "activity change, negative = inhibition": "-0.724% (inactive)"}, {"smiles": "Clc1ccc(CCC(Cn2ccnc2)Sc2c(Cl)cccc2Cl)cc1", "note": "(stereo not given)", "activity change, negative = inhibition": "-11.6% [at 42.5 µM] (inactive)"}, {"smiles": "N#Cc1c(-c2ccc(Cl)cc2)[nH]c(C(F)(F)F)c1Br", "activity change, negative = inhibition": "1.39% (inactive)"}, {"smiles": "Oc1ccc(I)cc1", "activity change, negative = inhibition": "2.33% (inactive)"}, {"smiles": "CC(C)(COCC1CO1)COCC1CO1", "note": "(stereo not given)", "activity change, negative = inhibition": "-3.36% (inactive)"}, {"smiles": "Cc1c(Cl)c(=O)oc2cc(OP(=O)(OCCCl)OCCCl)ccc12", "activity change, negative = inhibition": "-8.91% [at 42.5 µM] (inactive)"}, {"smiles": "COCC(=O)N(c1c(C)cccc1C)[C@H](C)C(=O)OC", "activity change, negative = inhibition": "6.39% (inactive)"}, {"smiles": "CCOP(=S)(OCC)SCCS(=O)(=O)CC", "activity change, negative = inhibition": "1.44% (inactive)"}, {"smiles": "CCN", "activity change, negative = inhibition": "-4.3% (inactive)"}, {"smiles": "c1ccc2cc3c(cc2c1)-c1cccc2cccc-3c12", "activity change, negative = inhibition": "-1.36% (inactive)"}, {"smiles": "N#CNC#N", "activity change, negative = inhibition": "-4.82% (inactive)"}, {"smiles": "Cc1cccc(OP(=O)(Oc2cccc(C)c2)Oc2cccc(C)c2)c1", "activity change, negative = inhibition": "0.708% (inactive)"}, {"smiles": "SCc1ccco1", "activity change, negative = inhibition": "-3.63% (inactive)"}, {"smiles": "CC(=O)Nc1ccc2c(c1)Cc1ccccc1-2", "activity change, negative = inhibition": "1.03% (inactive)"}]}]}
